Compound: CCc1cnn2c(NCc3ccc[n+]([O-])c3)cc(N3CCCC[C@H]3CCO)nc12 [dinaciclib]
Assay: cell viability remaining relative to DMSO control; higher = less cytotoxic (more viable cells)
Conditions: 100 nM; 24 h
Description: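 Solid tumor cell lines were treated with dinaciclib (100 nM) for 24 hr. Viability was measured by CellTiter-Glo ATP luminescence and expressed as % of DMSO-treated control wells (mean of 2-6 plates, triplicate wells per plate).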

Target	cell viability remaining [%]
T47D	87.6
COLO684	85.6
UACC62	57.1
ACHN	72.1
SKLU1	82.6
HT29	57.8
SNU16	52.2
OAW42	44.2
CHL1	3.1
H28	107
SW900	74.3
SW948	72.6
OVISE	94.6
SW1463	87.4
DBTRG05MG	81.7
A673	29.2
SKNFI	24.1
HEC1B	94.1
SW1417	83.7
AGS	46.7

Target	cell viability remaining [%]
OVKATE	105
HUPT4	9.8
CAL51	43.8
HS852T	54.3
SKMEL1	68.9
OAW28	63.1
BXPC3	29.4
HEC59	67.6
G361	4.9
H23	41.9
ZR751	91.3
SCC25	20.5
TYKNU	83.8
CHAGOK1	52.5
GRM	47
BT20	45.2
22RV1	50.2
COLO205	22.4
CALU1	78.1
C32	83

Source: the supplement of paper PMC4188521
